Test results as given in the supplement of paper PMC3334620.
Over roughly 33,000 sequences, “E-score (-0.5 to 0.5)” has its median near -0.0059; the highest 2% begin near 0.26. What follows is part of a selection rich in the highest values, with near analogues and random picks from the rest.

Target: T1, Cin5 (UniProt P40917)
T1 sequence: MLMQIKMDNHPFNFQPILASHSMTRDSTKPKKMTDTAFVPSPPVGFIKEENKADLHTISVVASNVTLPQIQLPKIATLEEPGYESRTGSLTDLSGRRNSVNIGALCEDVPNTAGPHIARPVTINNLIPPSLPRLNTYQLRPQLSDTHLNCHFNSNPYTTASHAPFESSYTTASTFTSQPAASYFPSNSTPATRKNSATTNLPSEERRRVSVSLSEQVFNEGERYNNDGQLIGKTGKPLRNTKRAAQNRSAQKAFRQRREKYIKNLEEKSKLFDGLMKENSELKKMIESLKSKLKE
Assay: PBM E-score (8-mer binding enrichment) (E-score (-0.5 to 0.5)); higher = stronger / more preferred TF binding
Details: protein concentration: 100 nM; construct: GST-full length
Procedure: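 Universal 'all 10-mer' protein binding microarrays (Agilent AMADID 015681) probed with GST-tagged S. cerevisiae TFs (full-length or DBD) made by in vitro transcription/translation (PURExpress), about 100-200 nM. Bound TF was detected with fluorescent anti-GST. Each ungapped 8-mer (which stands for itself and its reverse complement) is scored by the PBM enrichment score (E-score), a modified Wilcoxon-Mann-Whitney statistic from -0.5 to +0.5, computed with the Universal PBM Analysis Suite. Scale: above 0.35 generally sequence-specific binding.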

Sequence	PBM E-score
GCGAATTA	0.266
TAATGAGA	0.0551
ATTGCTTA	0.259
AGGCTTAG	0.0724
ATTGGGTA	0.0825
CGTGAAAG	-0.0748
CCGGTTTC	0.0044
GAAACTAA	0.0253
TACTATAA	0.333
AAGCAGAA	0.261
ATAGTGTC	0.0674
ATCATAAG	0.204
ATATGCGG	0.148
GCTCTTAC	0.021
ATATACTC	0.209
CAATGGTG	-0.161
ACGAAGAA	0.284
AGAAGGGC	-0.254
CTACATAA	0.0697
ATACGTAC	-0.0222
AATGCTTA	0.276
ATGACGTG	0.191
GCTTACGA	0.414
CTCAGCAA	0.0669
GCCCACCC	0.191

Sequence	PBM E-score
GACAGACA	0.16
CAGCGCAA	0.0372
ATAAAGTA	0.264
AGTATCCC	0.0604
ATACAGGG	0.121
ACCACCCT	-0.163
GATAATCC	0.17
AATGGGGA	0.0144
ATCCGTTC	0.0322
AAATATTC	0.183
CTCTAAGC	0.0569
CGGCACCG	0.00123
TCCATTCA	0.0889
ACGAAGAG	-0.0165
AAGTAACT	0.186
ACGTTGGC	-0.143
ATTATCTG	0.152
ACAACCGT	-0.172
AGACTTAA	-0.139
GATATCGA	0.0864
ATTATTCC	0.273
GTTCGACA	0.0859
ATTAGATA	0.301
CGCTTACA	0.315
CACTATCG	0.0597

Sequence	PBM E-score
ATTACTAG	0.105
AATGCGGT	-0.0647
ATATATTA	0.272
CATCCCTA	0.122
AGAAGCTG	-0.049
ATCGTAAT	0.385
ATCAGCAA	0.0322
ACCGTAAT	0.223
CTACCCGA	-0.0656
ATTAGTAA	0.387
CGGATTAC	0.122
CACTGTTC	-0.108
AATATATG	0.248
CATCCCAA	0.0478
CGGAAATC	0.137
GACTGAAA	-0.0204
CAAAGTCA	0.107
GCCAGCCA	-0.193
CTTATTAA	0.299
CCGACCGG	-0.211
CAGTGCCG	-0.0996
CTTATCTA	0.276
AATACAAG	0.294
CCTTCTGC	-0.126
GATGGTAA	-0.0229

Sequence	PBM E-score
TCACGTAA	0.322
GCGATTAC	0.264
ACGAGTCA	-0.257
AGGATAGC	-0.064
AATTTTTC	0.057
AATATTAT	0.343
ATAACCAA	0.258
GAATAATC	0.221
GGACTTAA	-0.15
ATCTGAAT	0.0915
ATCATTTC	0.264
ACATAGAG	-0.0918
ATAAGCTA	0.2
CGCAACTA	0.267
GGAATCAA	0.0945
GTTCAAAA	-0.105
GCTTAAGA	-0.0654
CTCACATA	0.164
ATAGATTA	0.302
AGAGAGCC	-0.283
GGTGATTA	0.213
CAAAAGTC	-0.0102
CGGCTTAA	0.19
CCTCACAG	0.0094
GGTAATGA	0.153

Sequence	PBM E-score
ATCAGTGG	0.0229
ACTATCTC	0.121
GATATATC	0.1
AATTAGAT	0.294
ATTATGTC	0.27
AAGAACAA	0.197
CAGGCAAA	-0.00195
ACAGGGAT	0.0409
CTTGAATA	0.0347
AGACCCAG	-0.097
AAAGAGCG	0.0467
CATGGCTA	0.037
CACCAGCG	-0.0689
TCTTAGAA	0.0741
CGGCTAAG	-0.025
ATAGTTGG	-0.0107
AGCTGCTA	-0.0218
ATCATATG	0.169
AAGCCGCG	-0.0409
ATATGAAC	0.132
AATATTAA	0.304
ATTATAAG	0.188
TACGGGAA	-0.108
ACCGTTTA	-0.034
ACATATTA	0.266

Sequence	PBM E-score
GTATAAAA	0.26
AAAGGGCA	-0.174
ATTGATTG	0.186
GTACCGGA	-0.00967
GAATATTC	0.265
CGTAGTGC	-0.0666
TACCTTCA	-0.0369
GGCTCTAA	0.0226
TATAGCAA	0.134
GCCGCTCC	-0.305
ACACATAG	-0.0306
ACTTCGCC	0.0471
ATTGTCGC	0.0313
GATAACAA	0.1
CACTTACA	0.127
GGTAATCA	0.289
AGATCACT	0.112
GGACTAAC	-0.232
CAACTCTG	-0.112
GAATGTGA	0.00014
TCACATAA	0.31
TACATAAA	0.323
CAATCTGC	-0.0434
CGAACGCG	0.00852
CTGCTTCC	-0.178

Sequence	PBM E-score
CATTAGTC	0.0189
TTACTAAA	0.266
ATTTGGTA	0.252
AATATAAG	0.276
ACGAGCCC	-0.0676
AGACTGCT	-0.00887
ATTAACTG	0.237
AAGGGCGA	-0.241
TAATGATA	0.298
GCGACCGA	0.0144
CTAGATAA	0.0277
ATCCGTTA	0.29
AGGACCGG	-0.294
GGACAGGA	-0.275
CTTATATC	0.232
AAATATTA	0.315
CGGAGCTC	-0.269
CAGTATAA	0.284
CTGCCCGA	-0.00627
AAGCTAGA	-0.0103
CATCATAA	0.139
CCTTTAAG	-0.107
GGGTCACC	-0.297
ACACGTAG	-0.151
AATGTTCT	-0.0398

Sequence	PBM E-score
TATTCGAA	0.0697
CATTACTA	0.189
ATTTATTA	0.306
AATCCGGA	0.234
CATTGCTC	-0.157
CCGTCGCC	-0.0908
TCATTACA	0.164
ACCGCCAA	-0.0388
GTTATGCA	0.0592
GCCTCCGC	-0.203
TGGTCGAA	-0.242
CCGAAAGC	-0.328
GCGATTAA	0.209
AAATAATT	0.301
CTTCAGTA	0.0297
ATCATATA	0.269
TGGGGTAA	0.0776
CGCGCTTA	0.297
ATGACGTA	0.338
ACTTAATC	0.133
CTTTATAA	-0.0352
CAGGAAGA	-0.0593
ATACATAA	0.286
AAAGGCGG	-0.104
GAAACGCC	0.114

Sequence	PBM E-score
TAAGCGTA	0.126
ATACGCAA	0.217
ATAAGCAT	0.118
GGCTTTTA	-0.223
CGTAATAG	0.223
GTTAGGTA	0.242
GTGGGAAC	-0.144
AGTATTTA	0.0905
GTCACACA	0.0464
AAGTAATT	0.181
ATTTGATA	0.319
ATGGAACA	-0.0505
AATTTTCC	0.289
AGTGGTCC	-0.116
ATAAGGCG	0.0483
CTGCTGTC	-0.0623
GACCAGTC	-0.195
CTTTGTTC	0.0999
AGCCAAAA	0.0959
ACCGGGAC	-0.0537
ACACATAC	0.0411
ACCGGTAC	-0.217
ACAATACG	0.05
ATTACGAA	0.295
GCAGATAA	0.0212

Sequence	PBM E-score
ACAGTAGG	-0.00703
ATTTTACC	0.237
ATATATGG	0.24
CCCCATCC	0.00185
GTTACATA	0.266
GTGCAAGA	0.0774
ATTATTAC	0.305
CGGTAATC	-0.0552
AATTCACG	-0.0153
CTTAACAC	0.152
ATTATTCA	0.262
ACATCATG	0.0711
AAACAAAA	0.137
ACGAAGAT	0.116
ATTTTGTG	0.139
ACCAGGGG	-0.265
ATCATGAT	0.098
CGCAGCGC	-0.138
ACTTAGAC	0.0559
CGGCCGTC	-0.125
AGACGTCA	-0.00622
AGTTTCGC	0.0693
AATTAATT	0.0929
TAGTAAAA	0.137
AGTTGTTG	0.0199

Sequence	PBM E-score
GTATAATA	0.253
ATTGATTC	0.128
CATTAGTA	0.188
AACAAAAT	0.269
ATCTGGCC	-0.108
TCTTACCA	-0.0191
AGATGTAA	0.169
AAACGTAA	0.234
ATAATAGA	0.221
CCCTAGAC	-0.112
GGGCTAGA	-0.149
CGGTAAGC	0.114
AGTGCCCA	0.0274
CCCTATGC	0.0135
CGCTTACC	0.15
CTAAGCAC	0.183
CGAGCGCA	0.0288
AAATGATC	0.00639
TTAAATAA	0.313
CATCGATG	0.0124
CGAATTAC	0.0723
ATCTTTAA	0.0357
ATTAACAA	0.274
ACTCAGAC	-0.0116
GCTACGGA	-0.165

Sequence	PBM E-score
CAATACAC	0.00745
ATCGGAAT	0.151
CTCGCGAC	0.107
CACGTAAG	0.288
CTTAGTAC	0.0461
AAGCTACC	0.106
AGATATAG	0.149
ATAATTTA	0.332
ATGTTTTC	0.121
TAACAATA	0.273
ATTATCAC	0.234
AGATACAT	0.171
ATTATCTC	0.306
ATAGAATG	0.209
GACCTTCC	-0.147
AACGTACT	0.105
AACGATCG	0.0832
ATCATAAA	0.131
GCGCTGAA	-0.2
TGGAACAA	0.0669
ATCCAACA	0.0603
GGAGGATA	-0.0068
GCGATCTA	0.068
CTTAGGTC	-0.0156
GTAATCAC	0.321

Sequence	PBM E-score
ATATATAA	0.335
CTAGCCTC	-0.159
ATGATTTG	0.123
TCGGAACA	0.29
AATGTAAA	0.19
AATACAAA	0.342
TACGCCCA	0.0142
AAACTAAT	0.312
ACTAATCT	0.128
ATAGCTTA	0.154
ACGCCCGA	-0.032
ATTACTGA	0.108
GAGGTCCA	-0.14
CTCGACGC	0.0204
GATAGCAA	0.279
GTCATTAA	0.279
ATTATTAG	0.0574
CCCTGTTC	-0.265
ATAGATTG	0.224
CTGACATA	0.153
GAGATCTC	-0.0335
ATATGATC	0.258
ATTATCCC	0.151
CTGGGAAG	-0.0869
CTCACGCA	0.274

Sequence	PBM E-score
CGGGCCTA	-0.236
CTAAATAC	0.085
ATTTTACG	0.271
AATAAATT	0.19
AAAATGGG	-0.0874
AGACAATG	-0.00251
GATATAAA	0.0539
GAGTGCTA	0.0563
ATTAGCTA	0.3
CTAGCTAA	0.0272
CAACCGCG	0.269
ACGCTCAC	0.0871
GCATATGA	0.197
ACCTATAC	0.0459
ACCGGGGC	-0.136
GAATATCA	0.174
GAATCAAA	0.142
CTATGAAA	0.0722
GACGCATC	0.00795
AACATAAG	0.328
TCAATCAA	0.173
AAAATTAA	0.105
CTATAACC	-0.144
CAAAGAAA	0.0585
